# Where a chain is given by its changes, count along the chain named.
# Assays:
# Assay in all cases: yeast three-hybrid, YBZ-1, SC-Leu-His + 0.5 mM 3-AT, 4 days
# Details in all cases: tags: N-Gal4 AD-HA kept; label: inside an RPR1-promoter hybrid RNA with tandem MS2 sites; ssRNA
# PUM1 PUF domain R3-VRW = PUM1 PUF domain R3-VRW (Homo sapiens, UniProt Q14671 828-1176, C935V;Q939W)
# Summary of the method: (§1)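 A centromeric plasmid in strain YBZ-1 co-expressed Pumilio-1 PUF domain libraries, randomized at the three base-contacting residues of each repeat, with matching RNA elements; the strain carries a LexA–MS2 coat fusion and a HIS3 reporter. After four days on SC-Leu (input) or SC-Leu-His + 0.5 mM 3-AT (selection), the repeat regions were PCR-amplified and Illumina-sequenced. The interaction score is the log change in variant frequency from input to selection, using log2 and a pseudocount of 1 where absent.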
# PUM1 PUF domain R5-TRA = PUM1 PUF domain R5-TRA (Homo sapiens, UniProt Q14671 828-1176, C1007T;Q1011A)
# Sequence of PUM1 PUF domain R5-TRA (Q14671 828-1176 C1007T/Q1011A): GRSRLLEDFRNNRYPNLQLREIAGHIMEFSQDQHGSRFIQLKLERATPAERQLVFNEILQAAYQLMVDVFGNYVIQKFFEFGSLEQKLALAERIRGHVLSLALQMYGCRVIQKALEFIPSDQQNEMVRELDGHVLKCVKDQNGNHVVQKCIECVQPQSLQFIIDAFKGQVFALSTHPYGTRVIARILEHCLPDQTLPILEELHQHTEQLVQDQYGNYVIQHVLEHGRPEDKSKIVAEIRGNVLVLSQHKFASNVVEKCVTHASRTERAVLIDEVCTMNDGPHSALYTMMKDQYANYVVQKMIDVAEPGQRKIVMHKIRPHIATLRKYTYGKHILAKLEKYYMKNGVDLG
# Summary of the method: as §1
# PUM1 PUF domain R8-KNR = PUM1 PUF domain R8-KNR (Homo sapiens, UniProt Q14671 828-1176, N1122K;Y1123N;Q1126R)
# Summary of the method: as §1
# PUM1 PUF domain R6-FYI = target: T1, PUM1 PUF domain R6-FYI (Homo sapiens, UniProt Q14671 828-1176, N1043F;Q1047I)
# T1 sequence: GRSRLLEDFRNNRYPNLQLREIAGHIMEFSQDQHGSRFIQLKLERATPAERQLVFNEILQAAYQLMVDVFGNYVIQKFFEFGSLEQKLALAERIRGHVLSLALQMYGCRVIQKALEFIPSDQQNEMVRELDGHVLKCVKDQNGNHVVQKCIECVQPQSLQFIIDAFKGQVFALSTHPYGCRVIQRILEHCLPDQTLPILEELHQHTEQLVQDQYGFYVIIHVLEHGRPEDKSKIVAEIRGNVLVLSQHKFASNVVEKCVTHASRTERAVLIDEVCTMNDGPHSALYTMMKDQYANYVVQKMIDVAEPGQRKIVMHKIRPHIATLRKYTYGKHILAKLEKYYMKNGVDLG
# Summary of the method: as §1
# PUM1 PUF domain R6-TWS = target: T2, PUM1 PUF domain R6-TWS (Homo sapiens, UniProt Q14671 828-1176, N1043T;Y1044W;Q1047S)
# T2 sequence: T1 sequence with F216T, Y217W, I220S
# Summary of the method: as §1
# PUM1 PUF domain R4-QGA = PUM1 PUF domain R4-QGA (Homo sapiens, UniProt Q14671 828-1176, N971Q;H972G;Q975A)
# Summary of the method: as §1
# PUM1 PUF domain R3-MCG = PUM1 PUF domain R3-MCG (Homo sapiens, UniProt Q14671 828-1176, C935M;R936C;Q939G)
# Summary of the method: as §1
# PUM1 PUF domain R5-GQA = PUM1 PUF domain R5-GQA (Homo sapiens, UniProt Q14671 828-1176, C1007G;R1008Q;Q1011A)
# Summary of the method: as §1
# PUM1 PUF domain R5-TND = PUM1 PUF domain R5-TND (Homo sapiens, UniProt Q14671 828-1176, C1007T;R1008N;Q1011D)
# Summary of the method: as §1
# PUM1 PUF domain R5-AQR = PUM1 PUF domain R5-AQR (Homo sapiens, UniProt Q14671 828-1176, C1007A;R1008Q;Q1011R)
# Summary of the method: as §1
# PUM1 PUF domain R5-PHD = PUM1 PUF domain R5-PHD (Homo sapiens, UniProt Q14671 828-1176, C1007P;R1008H;Q1011D)
# Summary of the method: as §1
# PUM1 PUF domain R1-VFR = PUM1 PUF domain R1-VFR (Homo sapiens, UniProt Q14671 828-1176, S863V;R864F;Q867R)
# Summary of the method: as §1
# PUM1 PUF domain R1-GAS = PUM1 PUF domain R1-GAS (Homo sapiens, UniProt Q14671 828-1176, S863G;R864A;Q867S)
# Summary of the method: as §1
# PUM1 PUF domain R1-RFI = PUM1 PUF domain R1-RFI (Homo sapiens, UniProt Q14671 828-1176, S863R;R864F;Q867I)
# Summary of the method: as §1
# PUM1 PUF domain R1-KIE = PUM1 PUF domain R1-KIE (Homo sapiens, UniProt Q14671 828-1176, S863K;R864I;Q867E)
# Summary of the method: as §1
# PUM1 PUF domain R8-RYK = PUM1 PUF domain R8-RYK (Homo sapiens, UniProt Q14671 828-1176, N1122R;Q1126K)
# Summary of the method: as §1
# PUM1 PUF domain R7-QNR = PUM1 PUF domain R7-QNR (Homo sapiens, UniProt Q14671 828-1176, S1079Q;E1083R)
# Summary of the method: as §1
# PUM1 PUF domain R7-RVR = PUM1 PUF domain R7-RVR (Homo sapiens, UniProt Q14671 828-1176, S1079R;N1080V;E1083R)
# Summary of the method: as §1
# PUM1 PUF domain R7-RKR = PUM1 PUF domain R7-RKR (Homo sapiens, UniProt Q14671 828-1176, S1079R;N1080K;E1083R)
# Summary of the method: as §1
# PUM1 PUF domain R3-RMK = PUM1 PUF domain R3-RMK (Homo sapiens, UniProt Q14671 828-1176, C935R;R936M;Q939K)
# Summary of the method: as §1
sequence,measurement,setting,value
GGCUAGAACUAGUGGAUCCCCCGGCGCCCGGCGGCUCGAGCCCGGGUAAGUGUAAAUAGUCUGCAUGCCGCCGGGCGCCAUGCCUGCAGGUCGACUCUAGAAAACAUG,binding signal,PUM1 PUF domain R3-VRW,3.7 log2 enrichment (interaction score)
same,binding signal,PUM1 PUF domain R5-TRA,2.82 log2 enrichment (interaction score)
same,binding signal,PUM1 PUF domain R8-KNR,1.82 log2 enrichment (interaction score)
same,binding signal,PUM1 PUF domain R6-FYI,2.78 log2 enrichment (interaction score)
same,binding signal,PUM1 PUF domain R6-TWS,2.56 log2 enrichment (interaction score)
GGCUAGAACUAGUGGAUCCCCCGGCGCCCGGCGGCUCGAGCCCGGGUAAGUGUAUAUAGUCUGCAUGCCGCCGGGCGCCAUGCCUGCAGGUCGACUCUAGAAAACAUG,binding signal,PUM1 PUF domain R4-QGA,2.73 log2 enrichment (interaction score)
GGCUAGAACUAGUGGAUCCCCCGGCGCCCGGCGGCUCGAGCCCGGGUAAGUGAAAAUAGUCUGCAUGCCGCCGGGCGCCAUGCCUGCAGGUCGACUCUAGAAAACAUG,binding signal,PUM1 PUF domain R6-TWS,5.32 log2 enrichment (interaction score)
GGCUAGAACUAGUGGAUCCCCCGGCGCCCGGCGGCUCGAGCCCGGGUAAGUGUAAGUAGUCUGCAUGCCGCCGGGCGCCAUGCCUGCAGGUCGACUCUAGAAAACAUG,binding signal,PUM1 PUF domain R3-MCG,2.55 log2 enrichment (interaction score)
GGCUAGAACUAGUGGAUCCCCCGGCGCCCGGCGGCUCGAGCCCGGGUAAGUGUUAAUAGUCUGCAUGCCGCCGGGCGCCAUGCCUGCAGGUCGACUCUAGAAAACAUG,binding signal,PUM1 PUF domain R5-TRA,2.4 log2 enrichment (interaction score)
same,binding signal,PUM1 PUF domain R5-GQA,2.64 log2 enrichment (interaction score)
same,binding signal,PUM1 PUF domain R5-TND,2.81 log2 enrichment (interaction score)
same,binding signal,PUM1 PUF domain R5-AQR,3.22 log2 enrichment (interaction score)
same,binding signal,PUM1 PUF domain R5-PHD,3.76 log2 enrichment (interaction score)
GGCUAGAACUAGUGGAUCCCCCGGCGCCCGGCGGCUCGAGCCCGGGUAAGUGUCAAUAGUCUGCAUGCCGCCGGGCGCCAUGCCUGCAGGUCGACUCUAGAAAACAUG,binding signal,PUM1 PUF domain R5-AQR,5.35 log2 enrichment (interaction score)
GGCUAGAACUAGUGGAUCCCCCGGCGCCCGGCGGCUCGAGCCCGGGUAAGUGUAAAUCGUCUGCAUGCCGCCGGGCGCCAUGCCUGCAGGUCGACUCUAGAAAACAUG,binding signal,PUM1 PUF domain R1-VFR,3.96 log2 enrichment (interaction score)
same,binding signal,PUM1 PUF domain R1-GAS,2.52 log2 enrichment (interaction score)
GGCUAGAACUAGUGGAUCCCCCGGCGCCCGGCGGCUCGAGCCCGGGUAAGUGUAAAUUGUCUGCAUGCCGCCGGGCGCCAUGCCUGCAGGUCGACUCUAGAAAACAUG,binding signal,PUM1 PUF domain R1-VFR,1.47 log2 enrichment (interaction score)
same,binding signal,PUM1 PUF domain R1-RFI,2.47 log2 enrichment (interaction score)
same,binding signal,PUM1 PUF domain R1-KIE,3.28 log2 enrichment (interaction score)
GGCUAGAACUAGUGGAUCCCCCGGCGCCCGGCGGCUCGAGCCCGGGUAAGCGUAAAUAGUCUGCAUGCCGCCGGGCGCCAUGCCUGCAGGUCGACUCUAGAAAACAUG,binding signal,PUM1 PUF domain R8-KNR,2.46 log2 enrichment (interaction score)
same,binding signal,PUM1 PUF domain R8-RYK,7.26 log2 enrichment (interaction score)
GGCUAGAACUAGUGGAUCCCCCGGCGCCCGGCGGCUCGAGCCCGGGUAAGUCUAAAUAGUCUGCAUGCCGCCGGGCGCCAUGCCUGCAGGUCGACUCUAGAAAACAUG,binding signal,PUM1 PUF domain R7-QNR,3.58 log2 enrichment (interaction score)
same,binding signal,PUM1 PUF domain R7-RVR,0.98 log2 enrichment (interaction score)
GGCUAGAACUAGUGGAUCCCCCGGCGCCCGGCGGCUCGAGCCCGGGUAAGUGUACAUAGUCUGCAUGCCGCCGGGCGCCAUGCCUGCAGGUCGACUCUAGAAAACAUG,binding signal,PUM1 PUF domain R4-QGA,2.09 log2 enrichment (interaction score)
GGCUAGAACUAGUGGAUCCCCCGGCGCCCGGCGGCUCGAGCCCGGGUAAGUUUAAAUAGUCUGCAUGCCGCCGGGCGCCAUGCCUGCAGGUCGACUCUAGAAAACAUG,binding signal,PUM1 PUF domain R7-RKR,2.99 log2 enrichment (interaction score)
same,binding signal,PUM1 PUF domain R7-RVR,4.32 log2 enrichment (interaction score)
GGCUAGAACUAGUGGAUCCCCCGGCGCCCGGCGGCUCGAGCCCGGGUAAGUGUAAUUAGUCUGCAUGCCGCCGGGCGCCAUGCCUGCAGGUCGACUCUAGAAAACAUG,binding signal,PUM1 PUF domain R3-RMK,4.31 log2 enrichment (interaction score)
GGCUAGAACUAGUGGAUCCCCCGGCGCCCGGCGGCUCGAGCCCGGGUAAGUGUGAAUAGUCUGCAUGCCGCCGGGCGCCAUGCCUGCAGGUCGACUCUAGAAAACAUG,binding signal,PUM1 PUF domain R5-TRA,1.91 log2 enrichment (interaction score)
